SMILES strings stand for the structures. Active and inactive are the calls of the source.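 How the source made its calls: active means compounds killing one labelled cell type while sparing the other, by normalised counts and ratio limits, not self-fluorescent; inactive means the rest.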

The nature of the assay: differential killing of epithelial or mesenchymal cells, primary screen, imaging, PC-3E GFP, TEM4-18 mCherry, co-culture (AID 1345086).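 On all read-outs here: cells exposed to compound for 72 h before imaging.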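 On red/green cell ratio (normalised): normalised mesenchymal count divided by normalised epithelial count so high means epithelial killing.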 The following applies: imaging cell counts, at 1 µM; for red/green cell ratio (normalised): actives lie on both sides, counts scaled to control wells, 1 = unselective.
The mark [1] stands for this setting: measured here: epithelial PC-3E GFP cell survival.
Where [2] appears, read: measured here: mesenchymal TEM4-18 mCherry cell survival.

On to `C=CC(C)(C)c1ccc2[nH]c3c(c2c1)C[C@@H]1CC[C@@]2(O)C4=CC(=O)[C@@H]5O[C@@]4(CC[C@]2(C)[C@@]31C)OC5(C)C`, for which the red/green cell ratio (normalised) was 1.04 (inactive). Further, the normalised cell number under setting [1] was 0.97. Under setting [2], this compound yielded a normalised cell number of 1.01.
As to `CN(C)c1cccc2c(S(N)(=O)=O)cccc12`, the red/green cell ratio (normalised) is 1.01 (inactive). In addition, the normalised cell number under setting [1] was found to be 1.15. The compound further displayed a normalised cell number under setting [2] of 1.16.
The corresponding values for `Cc1ccc(S[C@H]2OC(CO)C(O)[C@@H]3OC(=O)N[C@H]23)cc1` (some centres undefined) are 0.98 (inactive), 1.01 and 0.99.
For `CC1(C)C(C(=O)O)N2C(=O)C[C@H]2S1(=O)=O` (some centres undefined) the same measures were 0.69 (inactive), 1.22 and 0.84.
For `C[C@@H]1C[C@H](O)/C=C/[C@H](O)[C@@H](O)CC(=O)O1` the same measures were 0.87 (inactive), 1.16 and 1.02.
On to `COC(=O)CCC(C)[C@H]1CCC2C3C(C[C@H](O)[C@@]21C)[C@@]1(C)CC[C@@H](O)C[C@H]1C[C@H]3O` (some centres undefined), for which the red/green cell ratio (normalised) was 1.15 (inactive). This compound showed a normalised cell number under setting [1] of 0.89. This compound returned a normalised cell number under setting [2] of 1.02.
The corresponding values for `CC(=O)O[C@@H]1C[C@@]2(C)C(CC[C@@H]2C(C)=O)C2CCC3=CC(=O)CC[C@]3(C)C21` (some centres undefined) are 1.08 (inactive), 0.87 and 0.94.
For the compound `C[C@H](O)CCc1ccc(C(=O)O)nc1`, the red/green cell ratio (normalised) was 0.97 (inactive). The same compound yielded a normalised cell number under setting [1] of 1.16. Under setting [2], this compound came in with a normalised cell number of 1.13.
The corresponding values for `CC(C)CCCC(C)[C@H]1CCC2C3C=CC4=CC(=O)CC[C@]4(C)C3CC[C@@]21C` (some centres undefined) are 0.99 (inactive), 0.94 and 0.93.
For `COC(=O)CCC(C)C1CCC2C3CC[C@@H]4C[C@H](O)CC[C@]4(C)C3C[C@H](O)[C@]12C` (some centres undefined), the red/green cell ratio (normalised) was 0.9 (inactive). This compound returned a normalised cell number under setting [1] of 1.05. Under setting [2], the normalised cell number came out at 0.94.
As for `COc1cccc(Oc2c(O)cc(C)cc2CC(=O)c2cc(C)cc(O)c2C(=O)c2c(O)cccc2O)c1C(=O)O`, the red/green cell ratio (normalised) is 1.1 (inactive). The same compound yielded a normalised cell number under setting [1] of 1.09. Besides, the normalised cell number under setting [2] turned out to be 1.21.
The corresponding values for `O=c1cc(-c2ccccc2)oc2ccc(O)cc12` are 1.07 (inactive), 0.91 and 0.97.
With `C[C@]12CCC3c4ccc(OC(=O)c5ccccc5)cc4CCC3C1CC[C@@H]2O` (some centres undefined), the red/green cell ratio (normalised) was 1.1 (inactive). Further, the normalised cell number under setting [1] came out at 1. The same compound came in with a normalised cell number under setting [2] of 1.1.
The corresponding values for `CC(=O)OCC1O[C@H]2OC(=O)NC2[C@@H](OC(C)=O)C1OC(C)=O` (some centres undefined) are 0.82 (inactive), 1.33 and 1.08.
The corresponding values for `C/C1=C\[C@H](C)C[C@H](C)[C@@H](C)OC(=O)[C@H](Cc2ccccc2)NC(=O)[C@@H](C)C(=O)C(C)C1O` (some centres undefined) are 0.99 (inactive), 1.08 and 1.06.
In the case of `COc1cc(-c2coc3cc(O)c(OC)c(O)c3c2=O)cc(O)c1OC`, the red/green cell ratio (normalised) was 0.95 (inactive). The compound further yielded a normalised cell number under setting [1] of 1.03. Moreover, under setting [2], the normalised cell number came to 0.98.
The corresponding values for `CCCCCCCCC[C@H]1O[C@]2(O)CC[C@H](O)[C@]2(O)[C@@H]1O` are 0.97 (inactive), 0.93 and 0.91.
The corresponding values for `CC(C)[C@@H]1CCC(CO)=C[C@@H]1/C=C(\CO)C(=O)O` are 0.88 (inactive), 1.29 and 1.13.

The record behind these values is PubChem BioAssay.
